Only some compounds are listed: those with a hit (about 5.4% of all), similar ones and a draw of the others.
Gal4-VP16 FLuc: VP16 counterscreen qHTS for inhibitors of ROR gamma transcriptional activity | Potency, µM (highest dose often 53.6 µM), for inactives: top-dose activity, negative = inhibition, most hits filed as inhibitors | AID 2546, 2010 | Drosophila S2 Gal4-VP16 UAS-luciferase, luminescence, 20 h | 3.5% of 310,000 active;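 also: Gal4-VP16 expression switched on by copper sulfate through the metallothionein promoter; potency is read from the fitted curve at half-maximal effect; % is scaled to controls: 0 for no effect and ±100 for the full control effect; nearly all actives have a fitted effect of over 50% in size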
CtBP-E1A inh: qHTS Assay for Inhibitors of the CtBP/E1A Interaction | CtBP / adenovirus E1A interaction (AlphaScreen) | AlphaScreen GST-E1A/His-CtBP binding, 1536-well; stronger effect = lower value | activity change, % (no concentration beside the values) | 0.49% of 340,000 active; in the data active = activity change below about -65%; inconclusive = mostly about -30% to -63%; also: % is scaled to controls: 0 for no effect and ±100 for the full control effect
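GST-E1A and His-tagged CtBP (125 nM each as 5X stock) were preincubated with pin-transferred compound for 2 h at 37 °C in the dark, then glutathione donor and nickel acceptor beads were added for 1 h before AlphaScreen reading.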
p53 reactivation: qHTS assay for re-activators of p53 using a Luc reporter. H1299 p53-A138V BP100-luciferase reporter, luminescence, 24 h. Potency, µM (titrated, usually from 92.2 µM), for the others: at the top dose activity change, positive = activation, most hits filed as activators. 0.063% of 320,000 active. AID 504706, 2011; also: potency is read from the fitted curve at half-maximal effect; % of control where 0% means no effect; nearly all actives have a fitted effect of over 45% in size
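p53-null H1299 cells stably carrying temperature-sensitive p53-A138V and a BP100-luciferase reporter were pinned with compounds (4-point, 1:5 series) and held 24 hrs at 37 deg C. Luminescence was read 10 min after detection reagent.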
RORgamma inh: qHTS for inhibitors of ROR gamma transcriptional activity; Nuclear receptor ROR-gamma (Mus musculus), P51450; Drosophila S2 Gal4-RORgamma UAS-luciferase reporter, 20 h; Potency, µM (doses to about 53.6 µM), for the others: at the top dose activity change, negative = inhibition, most hits filed as inhibitors; AID 2551, 2010; 5.4% of 310,000 active; also: potency is read from the fitted curve at half-maximal effect; % is scaled to controls: 0 for no effect and ±100 for the full control effect; nearly all actives have a fitted effect of over 60% in size
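Luciferase reporter read in Schneider cells carrying Gal4-RORγ (mouse) and UAS-Photinus luciferase; cells given compound 1 h before 700 uM copper sulfate induction, then incubated 20 h at ambient temperature.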
Six1-Eya2 inh: qHTS Assay for Inhibitors of the Six1/Eya2 Interaction; activity change, % (no concentration beside the values); Homeobox protein SIX1 (Homo sapiens) + Protein phosphatase EYA2 (Homo sapiens), …; 0.56% of 360,000 active; AlphaScreen GST-Six1/His-Eya2 binding, biochemical; stronger effect = lower value; in the data active = activity change below about -65%; inconclusive = mostly about -30% to -63%; also: % is scaled to controls: 0 for no effect and ±100 for the full control effect
Target sequence (O00167 whole entry, looked up): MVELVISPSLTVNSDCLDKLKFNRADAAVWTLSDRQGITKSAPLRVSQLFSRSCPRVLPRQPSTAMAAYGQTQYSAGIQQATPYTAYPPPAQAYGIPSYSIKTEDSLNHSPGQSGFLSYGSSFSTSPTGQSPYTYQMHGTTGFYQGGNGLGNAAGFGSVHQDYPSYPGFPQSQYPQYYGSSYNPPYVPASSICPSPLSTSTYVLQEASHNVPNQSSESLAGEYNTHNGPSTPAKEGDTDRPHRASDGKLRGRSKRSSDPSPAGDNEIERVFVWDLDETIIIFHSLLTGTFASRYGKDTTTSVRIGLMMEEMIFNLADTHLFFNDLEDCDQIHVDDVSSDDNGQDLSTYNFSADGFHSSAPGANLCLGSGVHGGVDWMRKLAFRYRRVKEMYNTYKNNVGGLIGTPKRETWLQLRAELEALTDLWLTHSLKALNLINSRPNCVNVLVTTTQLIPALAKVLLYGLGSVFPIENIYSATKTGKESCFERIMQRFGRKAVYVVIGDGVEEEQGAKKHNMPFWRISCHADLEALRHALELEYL
Target sequence (Q15475 whole entry, looked up): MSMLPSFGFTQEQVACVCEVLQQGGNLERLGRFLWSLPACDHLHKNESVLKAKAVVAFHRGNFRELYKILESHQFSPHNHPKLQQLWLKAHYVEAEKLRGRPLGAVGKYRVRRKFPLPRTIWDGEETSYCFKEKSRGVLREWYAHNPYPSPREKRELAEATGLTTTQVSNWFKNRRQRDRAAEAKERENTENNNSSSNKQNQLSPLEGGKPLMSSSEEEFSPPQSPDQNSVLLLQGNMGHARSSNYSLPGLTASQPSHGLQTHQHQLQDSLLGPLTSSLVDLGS
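Six1/Eya2 binding was read as AlphaScreen signal after compounds were pinned into GST-Six1 plus His-tagged Eya2 (5X stock 250/500 nM) in pH 8.0 Tris/NaCl/TCEP buffer, beads added, then incubated 1 h, 37 C, dark.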
Starred values were filed as active, the others as inactive; [ ] = another dose, or the depositor's remark. Unless noted, calls follow the shape of the dose curve; as a rule, active = well fitted curve in the direction sought with a large enough effect; inconclusive = small, poorly fitted or top-dose-only effect, or another doubt; inactive = no such curve, though single readings can be large; an effect the other way counts as inactive or inconclusive.

Results for O=C(O)c1ccccc1C(=O)c1cccc2ccccc12 ?
Gal4-VP16 FLuc: 3%; CtBP-E1A inh: 6; p53 reactivation: -4%; RORgamma inh: -17%; Six1-Eya2 inh: 2

How did C[C@@H]1CC[C@H]2[C@H](C)[C@H]3CC[C@H]4C5[C@@H](O)CC6=CC(=O)CC[C@]6(C)[C@H]5C[C@H]4C3C(=O)N2C1 (some centres not stated) do in these assays?
Gal4-VP16 FLuc: 4%; RORgamma inh: 21%

Results for C/C(Cl)=C\Cn1c(O)c(N=O)c2ccccc21 ?
Gal4-VP16 FLuc: inconclusive; CtBP-E1A inh: 7; p53 reactivation: -2%; RORgamma inh: 32%; Six1-Eya2 inh: -1

How did CCC(=O)Nc1sc2c(c1C#N)CCC2 do in these assays?
Gal4-VP16 FLuc: 11%; CtBP-E1A inh: 7; p53 reactivation: -10%; RORgamma inh: 2%; Six1-Eya2 inh: 14

What do the screens show for `CCc1cc2c(SCC(=O)Nc3ccc(NC(C)=O)cc3)ncnc2s1`?
p53 reactivation: -1%; Six1-Eya2 inh: -2

What do the screens show for `Nc1nnc(CC(=O)N/N=C/c2ccc(-c3cccc(C(=O)O)c3)o2)s1`?
Gal4-VP16 FLuc: -12%; CtBP-E1A inh: -71*; p53 reactivation: inconclusive; RORgamma inh: -43%; Six1-Eya2 inh: -66*

How did N/C(=N\OC(=O)c1ccc(Cl)cc1)c1ccc(Cl)cc1 do in these assays?
Gal4-VP16 FLuc: 5%; CtBP-E1A inh: 15; p53 reactivation: inconclusive; RORgamma inh: -32%; Six1-Eya2 inh: -1

What do the screens show for `Cc1cc(N2CCCC2)ccc1/C=C1\NC(=S)N(C)C1=O`?
Gal4-VP16 FLuc: 2.5µM*; CtBP-E1A inh: -24; p53 reactivation: 7%; RORgamma inh: -42%; Six1-Eya2 inh: inconclusive

Results for COc1ccc(/C=C/C2=CC3(C)CC2(C)C(c2ccc(OC)cc2)CC3=O)cc1 (configuration not stated) ?
Gal4-VP16 FLuc: -3%[10 µM]; RORgamma inh: -1%[10 µM]

What do the screens show for `O=C(NNC(=O)c1cccs1)c1ccccc1`?
Gal4-VP16 FLuc: 5%; p53 reactivation: 3%; RORgamma inh: 1%; Six1-Eya2 inh: 4

How did COC(=O)c1ccccc1NC(=O)CSc1nc2ccsc2c(=O)n1CCCCC(=O)O do in these assays?
CtBP-E1A inh: -18; Six1-Eya2 inh: 1

How did Clc1ccccc1Cn1c(/C=C/c2ccco2)nc2ccccc21 do in these assays?
Gal4-VP16 FLuc: inconclusive; CtBP-E1A inh: 17; p53 reactivation: 26%; RORgamma inh: 11µM*; Six1-Eya2 inh: 2

What do the screens show for `O=C(CN1CCN(c2nc(-c3ccccc3)cs2)CC1)NNC(=O)c1ccc(Br)cc1`?
Gal4-VP16 FLuc: 1%; CtBP-E1A inh: 7; p53 reactivation: 1%; RORgamma inh: -9%; Six1-Eya2 inh: -2

How did CC(C)NC(=O)c1ccc2c(=O)n(C3CCCC3)c(=S)[nH]c2c1 do in these assays?
Gal4-VP16 FLuc: inconclusive; CtBP-E1A inh: 2; p53 reactivation: -2%; RORgamma inh: 0.1µM*; Six1-Eya2 inh: 2

What do the screens show for `CCN(CC)S(=O)(=O)c1cccc(C(=O)N/N=C/c2ccccn2)c1`?
Gal4-VP16 FLuc: inconclusive; CtBP-E1A inh: -23; p53 reactivation: -2%; RORgamma inh: 8.9µM*; Six1-Eya2 inh: -73*

How did CCCC(=O)N1CCCC1(C)C(=O)NCc1ccc(F)cc1Cl (configuration not stated) do in these assays?
CtBP-E1A inh: 7; Six1-Eya2 inh: 0

How did Cc1cc2c(cc1C)/C(=N/NC(=O)c1ccccn1)CCC2 do in these assays?
Gal4-VP16 FLuc: -18%; CtBP-E1A inh: -29; p53 reactivation: 5%; RORgamma inh: -26%; Six1-Eya2 inh: -21

How did COc1ccc(C(=O)Oc2cc(/C=N/NC(N)=S)ccc2OC)cc1 do in these assays?
Gal4-VP16 FLuc: 22µM*; CtBP-E1A inh: -9; p53 reactivation: -6%; RORgamma inh: 11µM*; Six1-Eya2 inh: -16

Results for CCCCNC(=S)N/N=C/C1=CCC2CC1C2(C)C (configuration not stated) ?
Gal4-VP16 FLuc: 0.89µM*; CtBP-E1A inh: -1; p53 reactivation: 12%; RORgamma inh: 1.1µM*; Six1-Eya2 inh: -9

What do the screens show for `Cc1ccc(OCC(=O)N/N=C\c2cn(C)c3ccccc23)c([N+](=O)[O-])c1`?
Gal4-VP16 FLuc: inconclusive; CtBP-E1A inh: 0; p53 reactivation: inconclusive; RORgamma inh: 11µM*; Six1-Eya2 inh: -6

Results for C=Cn1cc[n+](CC(=O)c2ccc(Cl)c(Cl)c2)c1 ?
Gal4-VP16 FLuc: 13%; CtBP-E1A inh: -1; RORgamma inh: -20%[1.91 µM]; Six1-Eya2 inh: 1

How did COc1ccc(C2CC(c3cccs3)=NN2C(=S)Nc2ccccc2)cc1OC (configuration not stated) do in these assays?
Gal4-VP16 FLuc: 2%; CtBP-E1A inh: -16; p53 reactivation: 13%; RORgamma inh: 19%; Six1-Eya2 inh: -14

What do the screens show for `COc1ccc2nc(NC(=O)c3cccc(-c4cc5ccccc5oc4=O)c3)sc2c1`?
Gal4-VP16 FLuc: 10µM*; CtBP-E1A inh: -7; p53 reactivation: 6%; RORgamma inh: 10µM*; Six1-Eya2 inh: -9

What do the screens show for `COc1ccccc1-c1nnc(NC(=O)c2ccc(S(=O)(=O)N3CCOCC3)cc2)o1`?
Gal4-VP16 FLuc: 0.63µM*; CtBP-E1A inh: -14; p53 reactivation: -7%; RORgamma inh: 0.71µM*; Six1-Eya2 inh: -23

What do the screens show for `O=C(CNc1ccc2c(c1)OCO2)N/N=C\c1cn(Cc2ccc(F)cc2)c2ccccc12`?
Gal4-VP16 FLuc: 10µM*; p53 reactivation: -10%; RORgamma inh: inconclusive

How did CN(C)c1ncc2nc(-c3ccc(F)cc3)c(=O)n(C3CC3)c2n1 do in these assays?
Gal4-VP16 FLuc: 8%; RORgamma inh: 5%

What do the screens show for `CC(c1nc2ccccc2n1Cc1ccccc1)N1CCCCC1` (configuration not stated)?
Gal4-VP16 FLuc: inconclusive; CtBP-E1A inh: -3; p53 reactivation: -6%; RORgamma inh: 14µM*; Six1-Eya2 inh: 7

What do the screens show for `CC(C)CN(C[C@@H](O)[C@H](Cc1ccccc1)NC(=O)O[C@H]1CO[C@H]2OCC[C@H]21)S(=O)(=O)c1ccc(N)cc1`?
Gal4-VP16 FLuc: -1%; RORgamma inh: 38%

Results for Cc1cccc(-c2n[nH]c(=S)n2/N=C/c2ccc(C)s2)c1 ?
Gal4-VP16 FLuc: 5.6µM*; CtBP-E1A inh: 5; p53 reactivation: 1%; RORgamma inh: 11µM*; Six1-Eya2 inh: 24

How did COc1ccccc1N/C(N)=N/c1nc(CSc2ccc(C)cc2)cc(=O)[nH]1 do in these assays?
Gal4-VP16 FLuc: 7.9µM*; CtBP-E1A inh: -3; p53 reactivation: -18%; RORgamma inh: -32%; Six1-Eya2 inh: -11

What do the screens show for `CCCCC(=O)NC(c1ccccc1OC)c1ccc2cccnc2c1O` (configuration not stated)?
Gal4-VP16 FLuc: 4.5µM*; CtBP-E1A inh: -92*; p53 reactivation: inconclusive; RORgamma inh: 5.6µM*; Six1-Eya2 inh: -76*
